# NS3h inh CB = HCV NS3 helicase inhibitors, primary screen, biochemical, fluorescence polarization, ChemBridge library; NS3h Cy5-dT15 DNA binding; inhibition, % at 100 µM; 16,000 tested, 1.6% active; AID 687043, 2013;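 active = inhibition above the average over every tested compound plus 3 SD, cut at about 40% in these data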
# Cy5 interf NS3h = Cy5 fluorescence quenchers or enhancers, artefact control for HCV NS3 helicase inhibitor project, biochemical, ChemBridge library, Cy5 readout; AID 720488, 2013; Cy5-dT15 DNA with NS3h, fluorescence interference; actives lie on both sides; signal over control mean, under 1 quenches; 16,000 tested, 6% active; fluorescence interference ratio at 100 µM;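 active = compound fluorescence over control fluorescence at most 0.8, a quencher, or at least a set upper limit, an enhancer; inactive = ratio between 0.8 and the set upper limit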
# Numbers stand for hits; - = inactive. In the library only some 6.9% were active in any assay of this set; here they are far more common.
SMILES,NS3h inh CB,Cy5 interf NS3h
CN(C)c1ccc(/C=C/C(=O)/C=C/c2ccc(N(C)C)cc2)cc1,-,-
CCN1C(=O)/C(=C\c2cn(Cc3ccccc3)c3ccccc23)SC1=S,-,-
Cc1ccc(-c2nc3ncccc3o2)cc1NC(=O)c1ccc(-c2ccc(F)cc2)o1,-,-
S=C(c1cccc(OCc2ccccc2)c1)N1CCOCC1,-,0.64
CC1(C)CC(=O)C2=C(C1)OC1=C(C(=O)CC(C)(C)C1)C2c1c(O)ccc2ccccc12,-,-
Cc1ccsc1/C=C1\SC(=N)N(c2ccc3c(c2)OCO3)C1=O,49,1.5
O=c1c2c(nc3cc(-c4cccc(Cl)c4)[nH]n13)CCS2,-,0.72
CC1=NN(c2ccc(C)c(Cl)c2)C(=O)C1,-,0.718
Cc1ccc(N2C(=O)C3C4C=CC(O4)C3C2=O)c(C)c1 (stereo unspecified),-,-
CCC(C(=O)Nc1cccc(C)c1)c1ccccc1 (stereo unspecified),-,-
Cc1ccccc1NC(=S)NCCOc1ccccc1Cc1ccccc1,-,0.598
CCc1ccccc1NC(=O)C(=O)NCCCOC,-,-
Nc1nnc(SCc2ccc([N+](=O)[O-])cc2)s1,-,0.72
NS(=O)(=O)c1ccc(N/C=C\C(=O)c2ccc3c(c2)OCO3)cc1,-,-
COc1cc(C(=S)N2CCOCC2)cc(OC)c1OC(=O)c1cccc([N+](=O)[O-])c1,-,-
Cc1ccc(NC(=O)/C(=C/c2ccccc2)c2ccccc2)cc1C,-,0.654
CN1CCN(c2ccc(/C=C3\Sc4ccccc4C3=O)cc2[N+](=O)[O-])CC1,-,0.79
CC1CCN(Cn2[nH]c(=O)ccc2=O)CC1,-,-
CCCC(=O)c1ccc(N2CCN(C(=O)CCC)CC2)c(F)c1,-,0.751
CC(=O)Nc1ccc(NC(=O)c2ccc(C(F)(F)F)cc2)cc1,-,0.76
COc1ccc(C(=O)NCCCNc2ccc([N+](=O)[O-])cc2Cl)cc1OC,-,-
Cc1cc(C)c(NS(=O)(=O)c2cccc3c2C(=O)c2ccccc2C3=O)c(C)c1,-,-
COc1ccc(S(=O)(=O)N2CCN(Cc3cccc(OC)c3)CC2)cc1,-,-
O=[N+]([O-])c1cccc(-c2nc(-c3ccc(Cl)cc3)no2)c1,-,-
COc1cccc(OC)c1C(=O)Nc1ncn[nH]1,-,-
SMILES,NS3h inh CB,Cy5 interf NS3h
C=CS(=O)(=O)c1ccc(C(C)(C)C)cc1,-,-
COc1cccc(CCNC2CC(=O)N(c3ccc(C)cc3)C2=O)c1 (stereo unspecified),-,-
O=c1c2ccccc2nc2ccc3nnnn3n12,-,0.73
Cc1ccc2cc(C3=C/C(=C/c4ccc([N+](=O)[O-])o4)C(=O)O3)ccc2c1,-,0.77
NC(=O)C(=O)NCc1ccc(Cl)cc1,-,0.655
O=c1oc(-c2ccccc2)nc2sc3c(c12)CCCC3,-,0.69
O=C1NC(=S)N/C1=C/c1ccc(O)c(Cl)c1,-,-
O=C(O)C(Cc1ccccc1)N1C(=O)/C(=C/C=C/c2ccccc2)SC1=S (stereo unspecified),-,-
O=C(Nc1ccc(S(=O)(=O)NC(=O)C2CCCCC2)cc1)c1cccc(Br)c1,-,0.59
C=CCc1ccccc1OCCOc1ccc(/C=C2/SC(=S)N(C)C2=O)cc1,-,-
O=C(Nc1cccc(Cl)c1)Nc1nnc(/C=C/c2ccccc2Cl)s1,-,-
Cc1ccc(OCCOCCOc2ccc(Cl)cc2/C=C2/SC(=S)NC2=O)cc1,-,-
CCOc1ccc(N(CC(=O)N2CCOCC2)S(C)(=O)=O)cc1,-,0.753
CCOc1ccc(C2=C/C(=C/c3cc(Br)c(OC)cc3OC)C(=O)O2)cc1,-,-
CCOC(=O)CCc1c(C)nc2c(C)c(-c3ccccc3)[nH]n2c1=O,-,1.2
COc1ccc(N(CC(=O)Nc2ccc(C)cc2C)S(=O)(=O)c2ccc(C)cc2)cc1,-,-
CC(=O)CC(=O)Nc1ccc(Cl)cn1,-,-
COc1ccc(CNC(=O)c2cnn3c2NC(c2ccco2)CC3C(F)(F)F)cc1 (stereo unspecified),-,0.75
O=C1c2ccccc2C(=O)c2c(C#Cc3ccccc3)cccc21,-,-
CCCC(O)=C1C(=O)CC(C)(C)CC1=Nc1ccc([N+](=O)[O-])cc1,-,-
O=C(Cc1ccc(F)cc1)NCc1ccccc1,-,0.59
O=C(NC(=S)Nc1ccc([N+](=O)[O-])cc1Cl)c1ccco1,-,-
Cc1cc2nc(-c3cccc(NC(=O)COc4ccccc4[N+](=O)[O-])c3)oc2cc1C,-,-
CCOc1cc(OCC)cc(C(=O)Nc2ccc(F)cc2)c1,-,-
N#Cc1ccccc1N=C1C(=O)Nc2ccccc21,-,-
SMILES,NS3h inh CB,Cy5 interf NS3h
O=C(c1nn2c(c1Cl)NC(c1cccs1)CC2C(F)(F)F)N(Cc1ccccc1)Cc1ccccc1 (stereo unspecified),-,-
COc1cc(/C=C2/SC(=S)N(C)C2=O)cc(Cl)c1OCc1ccccc1Cl,-,-
C=CCN1C(=O)/C(=C\c2ccc(OC)cc2)SC1=Nc1ccccc1,-,0.792
COc1cc(C2CC(C(F)(F)F)n3ncc(C(=O)N4CCN(Cc5ccccc5)CC4)c3N2)cc(OC)c1OC (stereo unspecified),-,-
O=C(O)CCC(=O)Nc1ccc(S(=O)(=O)N2CCCCCC2)cc1,-,-
Cc1ccc(N2CC(C(=O)Nc3cc(C)ccc3C)CC2=O)cc1 (stereo unspecified),-,-
O=C1/C(=C/c2cccc([N+](=O)[O-])c2)SC(=S)N1C1CCS(=O)(=O)C1 (stereo unspecified),-,0.348
C=CCc1cccc2cc(C(=O)Nc3ccc(C)cc3[N+](=O)[O-])c(=O)oc12,-,-
COc1ccc(C2Nc3ccccc3C(=O)N2Cc2ccco2)cc1Cn1nc(C)c([N+](=O)[O-])c1C (stereo unspecified),-,-
O=C1C(=O)N(c2cccc(Cl)c2)C(c2ccccc2)C1=C(O)c1ccccc1 (stereo unspecified),-,-
Cc1cccc(/C=C2/SC(=S)N(C)C2=O)c1,-,0.678
O=C1/C(=C/c2ccc(Br)o2)SC(=S)N1c1ccccc1,-,0.64
CNC(=O)c1ccc(CN2CCc3ccccc3C2)cc1,-,-
COc1cc(/C=C2\C(=O)NN(c3ccccc3)C2=O)ccc1OCc1ccccc1F,-,0.56
CCOc1ccc(C(=O)Nc2ccc(-c3cc4ccccc4oc3=O)c(C)c2)cc1Cl,-,-
COc1ccc(-c2nn(-c3ccccc3)c(N)c2-c2ccccc2)cc1OC,-,-
O=C(NC1CCCCC1)C12CC3CCC(CC(C3)C1)C2,-,1.2
Nc1ncc(Cc2ccc(Cl)c(Cl)c2)s1,-,-

# Assay outcomes: PubChem, Milwaukee Institute for Drug Discovery
